PubChem BioAssay
Activity calls are given as the source filed them.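 Rule for the calls, unless noted: active = visual image review flags a hit and inhibition of aggregation exceeds 20%; inconclusive = visual hit but inhibition at or below 20%; inactive = no hit on visual image review.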

Experiment: inhibitors of TNFa-induced NFkB p65 translocation, primary screen, imaging, HUVEC, MLSMR starter and 10KST1 sets (AID 438;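 active = inhibition above 20% together with a positive visual image hit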;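 note: compound added about 3h40 before a 20 min TNFalpha stimulation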;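 for inhibition: signal is the nuclear over cytoplasmic p65 intensity ratio per well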)
Details: HUVEC TNFa-induced p65 nuclear translocation; cell count: measured here: nuclei count (cytotoxicity indicator), at 2.08 µM; inhibition: at 2 µM, stronger effect = higher value, 0% TNFa-plus-vehicle, 100% no-TNFa wells

Structure (SMILES)	inhibition	cell count
O=C(O)c1cc(O)c2c(c1)C(=O)c1cccc(O)c1C2=O	-3% (inactive)	610
CCCCC(=O)Nc1c(O)c2ccccc2[nH]c1=O	1.5% (inactive)	450
Cc1cc(C)n(CC(=O)n2c3c(c4ccccc42)CCCC3)n1	-6.5% (inactive)	515
CCC(NC(C)C)C(O)c1ccc(O)c(O)c1 (stereo unspecified)	-7.3% (inactive)	661
COc1ccc(C2CNC(=O)C2)cc1OC1CCCC1 (stereo unspecified)	-1.7% (inactive)	595
Cn1cnc2c1c(=O)[nH]c(=O)n2C	-10.8% (inactive)	544
N=c1nc(N2CCCCC2)cc(N)n1O	0.9% (inactive)	660
CCCCCC(=O)N1CC2(C)CN(C(=O)CCCCC)CC(C)(C1)C2=O	3.2% (inactive)	482
O=C(O)Cc1ccc(-c2ccccc2)cc1	-3% (inactive)	636
CCSc1nc(N)c(C#N)c(-c2ccccc2Cl)c1C#N	-3.2% (inactive)	494
O=C(OCC#CCSc1nnc(-c2ccccc2)o1)c1cccs1	-2.4% (inactive)	281
Nc1nc(F)nc2c1ncn2[C@@H]1O[C@H](CO)[C@@H](O)[C@@H]1O	-6.8% (inactive)	526
Cc1nc2sccn2c(=O)c1CCN1CCC(=C(c2ccc(F)cc2)c2ccc(F)cc2)CC1	-5.2% (inactive)	597
OCCNC1=NCCN1	-6.3% (inactive)	552
CCC[C@@H]1C[C@@H](C(=O)N[C@H]([C@@H](C)O)[C@H]2O[C@H](SC)[C@H](O)[C@@H](O)C2O)N(C)C1 (stereo partly specified)	-4.3% (inactive)	619
CCOC(=O)C1=C[C@]2(CC)CCCN3CCc4c(n1c1ccccc41)[C@@H]32	-1.6% (inactive)	689
NS(=O)(=O)c1cc2c(cc1Cl)NC(CSCc1ccccc1)=NS2(=O)=O	-8.9% (inactive)	643
Nc1ccc(S(=O)(=O)Nc2ccccn2)cc1	5.6% (inactive)	684
CC(=O)Oc1cccc2c1C(=O)c1c(OC(C)=O)cc(C(=O)O)cc1C2=O	3.9% (inactive)	646
OCC(O)CN1CCN(c2ccccc2)CC1 (stereo unspecified)	-6.5% (inactive)	605

Structure (SMILES)	inhibition	cell count
O=C(NC1(C(F)(F)F)C(=O)Nc2c1c(=O)[nH]c(=O)n2Cc1ccco1)C1CCCCC1 (stereo unspecified)	4.1% (inactive)	463
CCN(CC)CC#CCOC(=O)C(O)(c1ccccc1)C1CCCCC1 (stereo unspecified)	-6.6% (inactive)	506
CN1[C@@H](CC(=O)c2ccccc2)CCC[C@H]1C[C@H](O)c1ccccc1	-3.2% (inactive)	617
O=C(O)c1ccccc1Nc1cccc(C(F)(F)F)c1	3.3% (inactive)	626
O=[N+]([O-])c1cccc2cn[nH]c12	1.2% (inactive)	615
COc1cccc(-c2nnc3sc(C4CCCCC4)nn23)c1	-0.9% (inactive)	569
CNCCCC1c2ccccc2C=Cc2ccccc21	-3.3% (inactive)	583
CC(C)(C)NCC(O)COc1cccc2c1C[C@H](O)[C@H](O)C2 (stereo partly specified)	3.8% (inactive)	666
CCOC(=O)CSC1=C(C#N)C(=O)NC(c2ccc(OC)c(OC)c2)S1 (stereo unspecified)	-4.2% (inactive)	561
COc1ccc2nc(S(=O)Cc3ncc(C)c(OC)c3C)[nH]c2c1 (stereo unspecified)	1.6% (inactive)	542
Cc1cc(C)c(C#N)c(SCc2[nH]nc3c2C(c2ccccc2)C(C#N)=C(N)O3)n1 (stereo unspecified)	-7.7% (inactive)	633
O/N=C/c1ccc(OCC(O)COc2ccc(/C=N/O)cc2)cc1	3.9% (inactive)	678
CC(C)(C)OC(=O)N1CC=C2C(C#N)=C(N)C(C#N)(C#N)[C@H](c3cccnc3)[C@H]2C1	-13.5% (inactive)	461
Oc1c(I)cc(I)c2cccnc12	-0.5% (inactive)	615
CCCCOc1ccc(C(=O)CCN2CCCCC2)cc1	-10.4% (inactive)	591
CN(C)c1nc(OCCOC(=O)Nc2ccc(Cl)cc2Cl)nc(N(C)C)n1	-14.7% (inactive)	397
CCOC(=O)c1c(C)n(C)c2ccc(OC)c(NC(=O)CCN3CCSCC3)c12	3% (inactive)	476
CC(C)(C)n1cnc2cc(NS(=O)(=O)c3ccc(Br)cc3)ccc21	-1.5% (inactive)	543
Cn1c([N+](=O)[O-])cnc1COC(N)=O	-2.1% (inactive)	663

Experiment: reduction of polyQ htt aggregates in cells – imaging, exon1htt(103Q)mCFP cells, high-content imaging, primary screen (AID 483);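 note: compound exposure lasted 3 days before fixation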;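 for nuclei count: percent of the per-plate median nuclei count of sample wells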
Details: exon1htt(103Q)mCFP cell line, aggregate imaging, at 2 µM; inhibition of aggregation: stronger effect = higher value; nuclei count: measured here: cell count, toxicity

Structure (SMILES)	nuclei count [%]	inhibition of aggregation
O=C(O)c1cc(O)c2c(c1)C(=O)c1cccc(O)c1C2=O	100	26.7% (inactive)
CCCCC(=O)Nc1c(O)c2ccccc2[nH]c1=O	104	-22.7% (inactive)
Cc1cc(C)n(CC(=O)n2c3c(c4ccccc42)CCCC3)n1	99.3	13.5% (inactive)
CCC(NC(C)C)C(O)c1ccc(O)c(O)c1 (stereo unspecified)	109	1% (inactive)
COc1ccc(C2CNC(=O)C2)cc1OC1CCCC1 (stereo unspecified)	97.8	-10.3% (inactive)
Cn1cnc2c1c(=O)[nH]c(=O)n2C	97	-16.4% (inactive)
N=c1nc(N2CCCCC2)cc(N)n1O	114	-1.2% (inactive)
CCCCCC(=O)N1CC2(C)CN(C(=O)CCCCC)CC(C)(C1)C2=O	97.5	-8.1% (inactive)
O=C(O)Cc1ccc(-c2ccccc2)cc1	105	-7.3% (inactive)
CCSc1nc(N)c(C#N)c(-c2ccccc2Cl)c1C#N	71.7	25.1% (inactive)
O=C(OCC#CCSc1nnc(-c2ccccc2)o1)c1cccs1	95.4	8.9% (inactive)
Nc1nc(F)nc2c1ncn2[C@@H]1O[C@H](CO)[C@@H](O)[C@@H]1O	103	-1.5% (inactive)
Cc1nc2sccn2c(=O)c1CCN1CCC(=C(c2ccc(F)cc2)c2ccc(F)cc2)CC1	104	4% (inactive)
OCCNC1=NCCN1	104	28.8% (active)
CCC[C@@H]1C[C@@H](C(=O)N[C@H]([C@@H](C)O)[C@H]2O[C@H](SC)[C@H](O)[C@@H](O)C2O)N(C)C1 (stereo partly specified)	101	2.3% (inactive)
CCOC(=O)C1=C[C@]2(CC)CCCN3CCc4c(n1c1ccccc41)[C@@H]32	106	15.2% (inactive)
NS(=O)(=O)c1cc2c(cc1Cl)NC(CSCc1ccccc1)=NS2(=O)=O	103	13.9% (inactive)
Nc1ccc(S(=O)(=O)Nc2ccccn2)cc1	101	15.6% (inactive)
CC(=O)Oc1cccc2c1C(=O)c1c(OC(C)=O)cc(C(=O)O)cc1C2=O	105	6.8% (inactive)
OCC(O)CN1CCN(c2ccccc2)CC1 (stereo unspecified)	108	-0.5% (inactive)

Structure (SMILES)	nuclei count [%]	inhibition of aggregation
O=C(NC1(C(F)(F)F)C(=O)Nc2c1c(=O)[nH]c(=O)n2Cc1ccco1)C1CCCCC1 (stereo unspecified)	116	-6.3% (inactive)
CCN(CC)CC#CCOC(=O)C(O)(c1ccccc1)C1CCCCC1 (stereo unspecified)	97.3	-15.9% (inactive)
CN1[C@@H](CC(=O)c2ccccc2)CCC[C@H]1C[C@H](O)c1ccccc1	96.2	-2.2% (inactive)
O=C(O)c1ccccc1Nc1cccc(C(F)(F)F)c1	99.3	-7.4% (inactive)
O=[N+]([O-])c1cccc2cn[nH]c12	81.4	15.8% (inactive)
COc1cccc(-c2nnc3sc(C4CCCCC4)nn23)c1	66.9	42.2% (active)
CNCCCC1c2ccccc2C=Cc2ccccc21	79.5	10.3% (inactive)
CC(C)(C)NCC(O)COc1cccc2c1C[C@H](O)[C@H](O)C2 (stereo partly specified)	101	-15.5% (inactive)
CCOC(=O)CSC1=C(C#N)C(=O)NC(c2ccc(OC)c(OC)c2)S1 (stereo unspecified)	88.7	12.1% (inactive)
COc1ccc2nc(S(=O)Cc3ncc(C)c(OC)c3C)[nH]c2c1 (stereo unspecified)	97.5	2.2% (inactive)
Cc1cc(C)c(C#N)c(SCc2[nH]nc3c2C(c2ccccc2)C(C#N)=C(N)O3)n1 (stereo unspecified)	104	5.8% (inactive)
O/N=C/c1ccc(OCC(O)COc2ccc(/C=N/O)cc2)cc1	104	8.1% (inactive)
CC(C)(C)OC(=O)N1CC=C2C(C#N)=C(N)C(C#N)(C#N)[C@H](c3cccnc3)[C@H]2C1	70.7	45.1% (active)
Oc1c(I)cc(I)c2cccnc12	110	-10.9% (inactive)
CCCCOc1ccc(C(=O)CCN2CCCCC2)cc1	92.4	4.2% (inactive)
CN(C)c1nc(OCCOC(=O)Nc2ccc(Cl)cc2Cl)nc(N(C)C)n1	56.4	-0.2% (inactive)
CCOC(=O)c1c(C)n(C)c2ccc(OC)c(NC(=O)CCN3CCSCC3)c12	112	5.7% (inactive)
CC(C)(C)n1cnc2cc(NS(=O)(=O)c3ccc(Br)cc3)ccc21	99.9	-9.9% (inactive)
Cn1c([N+](=O)[O-])cnc1COC(N)=O	97.8	6.9% (inactive)
